# Most compounds without a hit are left out; they make up all but 9.3% or so of the library.
# SMN2 splice up: qHTS Assay for Enhancers of SMN2 Splice Variant Expression; HEK293 SMN2-luciferase splicing reporter, luminescence, 30-36 h; Potency, µM (top dose mostly 46.1 µM), without a hit: at the highest dose activity change, positive = activation, actives largely listed as activators; 210,000 compounds, 2.8% hits; AID 1458, 2008; further: % of control where 0% means no effect; nearly all actives have a fitted effect of over 55% in size
#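 HEK293 cells carry an SMN2 minigene-luciferase reporter in which exon 7 inclusion puts luciferase in frame. Cells were seeded at 2000 cells/well, attached for 10-12 hours, then exposed to compounds for 30-36 hours at 37C before ONE-Glo luminescence.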
# NPC1 promoter act: qHTS Assay for NPC1 Promoter Activators; Potency, µM (doses to about 9.22 µM), inactives show at the highest dose activation, most hits filed as activators; 320,000 compounds, 2.4% hits; Huh7 NPC1 promoter luciferase reporter, 24 h; further: % of control where 0% means no effect; nearly all actives have a fitted effect of over 60% in size
#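 NPC1 promoter–luciferase Huh7 cells; 24 h compound; luminescence.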
# ELG1 genotox: qHTS screen for small molecules that induce genotoxicity in human embryonic kidney (HEK293T) cells expressing luciferase-tagged ELG1 | HEK293T ELG1-luciferase reporter, luminescence, 16 h | Potency, µM (doses to about 46 µM), inactives show at the top dose activity change, positive = activation, usual class: activators | 330,000 compounds, 1.3% hits; further: % of control where 0% means no effect; nearly all actives have a fitted effect of over 60% in size
#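 Cells (2,000/well) expressing the ELG1-luciferase fusion are dosed by pin tool and kept 16 hr at 37 °C, 5% CO2. Signal comes from ONE-Glo luciferase reagent after 30 min at room temperature.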
# Rab9 promoter act: qHTS Assay for Rab9 Promoter Activators; Huh7 Rab9 promoter-luciferase reporter, luminescence, 24 h; Potency, µM (top dose mostly 9.22 µM), for the others: at the top dose activation, negative = inhibition, most hits filed as activators; 320,000 compounds, 2.8% hits; AID 485297, 2010; further: % of control where 0% means no effect; nearly all actives have a fitted effect of over 60% in size
#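 Luminescence read-out: Huh7 cells stably expressing Rab9-luciferase, treated 24 h with compound at 37 °C, then lysed with luciferase reagent for 10 min at ambient before reading.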
# ELG1 DNA repair: qHTS screen for small molecules that inhibit ELG1-dependent DNA repair in human embryonic kidney (HEK293T) cells expressing luciferase-tagged ELG1. HEK293T ELG1-luciferase reporter, luminescence, 16 h; DNA damage induced by 5-fluorouridine. Potency, µM (series often up to 46.1 µM), inactives show top-dose activity change, negative = inhibition, usual class: inhibitors. 330,000 compounds, 2.3% hits. AID 504467, 2011; further: on the % scale 0 is the no-effect control and ±100 the full control effect; nearly all actives have a fitted effect of over 55% in size
#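 5-Fluorouridine DNA damage + compound/DMSO, 2,000 cells/well, 16 h, 37 °C/5% CO2. ONE-Glo, 30 min RT, luminescence. Readout = decrease in reporter signal.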
# FLuc counter: qHTS profiling assay for firefly luciferase inhibitor/activator using purifed enzyme and Km concentrations of substrates (counterscreen for miR-21 project) | Luciferin 4-monooxygenase (Photinus pyralis), P08659 | purified FLuc, Km substrates, luminescence inhibition | Potency, µM (top dose mostly 57.5 µM), for the others: top-dose activity change, negative = inhibition, most hits filed as inhibitors | 360,000 compounds, 6.9% hits;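 further: plate controls were vehicle for no effect and reference inhibitor for full effect; nearly all actives have a fitted effect of over 55% in size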
# Target sequence (P08659 whole entry, looked up): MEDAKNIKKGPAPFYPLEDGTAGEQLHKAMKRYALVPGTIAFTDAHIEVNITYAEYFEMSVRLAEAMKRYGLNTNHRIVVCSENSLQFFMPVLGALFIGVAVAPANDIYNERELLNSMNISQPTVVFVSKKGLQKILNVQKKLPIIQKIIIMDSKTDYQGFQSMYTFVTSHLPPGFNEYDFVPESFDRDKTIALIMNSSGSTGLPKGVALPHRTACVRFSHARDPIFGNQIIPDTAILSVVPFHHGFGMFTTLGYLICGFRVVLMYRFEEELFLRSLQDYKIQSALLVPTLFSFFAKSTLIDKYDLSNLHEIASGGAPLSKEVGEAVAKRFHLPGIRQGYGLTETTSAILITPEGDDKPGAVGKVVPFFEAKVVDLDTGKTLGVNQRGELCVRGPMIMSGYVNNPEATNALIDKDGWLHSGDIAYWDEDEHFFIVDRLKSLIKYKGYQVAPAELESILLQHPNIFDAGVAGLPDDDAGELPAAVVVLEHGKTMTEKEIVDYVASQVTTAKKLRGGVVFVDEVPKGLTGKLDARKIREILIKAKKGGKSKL
#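 Purified P. pyralis luciferase (10nM final) with 10uM D-luciferin and 10uM ATP (Km levels) in 50mM Tris acetate pH 7.5, 10mM Mg acetate, 0.01% Tween-20, 0.05% BSA; qHTS 6-point titration, ~60 µM downward; luminescence read.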
# An asterisk follows results filed as active; ? = inconclusive; · = no result shown. The call rests on the fitted dose curve; in most records, active means well fitted curve in the direction sought with a large enough effect; inconclusive means small, poorly fitted or top-dose-only effect, or another doubt; inactive means no such curve, though single readings can be large; an effect the other way counts as inactive or inconclusive. Potency means the concentration at half of the fitted maximal effect.
SMILES,SMN2 splice up,NPC1 promoter act,ELG1 genotox,Rab9 promoter act,ELG1 DNA repair,FLuc counter
Cc1ccnc(NC(=O)CC(c2ccccc2)c2ccccc2)n1,-4.3%,-11.7%,-1.2%,-3.2%,-11.5%,-0.9%
CN(C)C(=S)c1ccc2ccccc2n1,-8.5%,-6.4%,0.2%,-1.5%,28.8%,-2.0%
COc1cc(/C=C/c2ccc3cccc([N+](=O)[O-])c3n2)ccc1OCC#N,22.9%,-5.5%,-3.2%,-33.2%,23.1µM*,?
COc1ccc(Cl)cc1S(=O)(=O)Nc1cccc(-c2ccc(N3CCOCC3)nn2)c1,·,·,·,·,·,19µM*
Cc1ccc2nc(-c3ccc(Cl)c(NC(=O)COc4cccc(C)c4C)c3)oc2c1,?,·,·,·,·,4.78µM*
NC(=O)c1ccccc1OCc1cccc2ccccc12,·,2.7%,-3.7%,5.1%,-5.6%,-18.6%
COc1cccc(-n2c(Cc3cc(=O)[nH]c(=O)[nH]3)nnc2SCC(=O)NC2CCCC2)c1,0.3%,-1.2%,1.8%,3.5%,3.1%,4.9%
COC(=O)c1c(NC(=O)C2CC=CCC2C(=O)O)sc(C(N)=O)c1C (configuration not stated),0.3%,1.9%,3.2%,-7.0%,-3.2%,-3.2%
CC1(C)Cc2ccccc2C(=NC(Cc2ccccc2)C(=O)O)N1 (configuration not stated),·,-7.8%,-4.2%,-0.1%,-14.1%,5.5%
Cc1noc(NS(=O)(=O)c2ccc(NC(=O)CSc3nnc4c(n3)[nH]c3ccccc34)cc2)c1C,-1.4%,-3.4%,0.1%,-0.7%,-5.4%,-16.1%
O=C(O)c1ccc(/C=C/c2ccc3cccc(O)c3n2)cc1,22.4µM*,3.55µM*,?,3.55µM*,?,2.39µM*
CC(=O)Nc1sc2c(c1C#N)CCCCC2,21.1%,15.3%,16.7%,14.9%,?,?
COc1cc(/C=C2\SC(c3ccc(C)cc3)=NC2=O)cc(OC)c1OC,24.1%,-1.6%,0.2%,-5.8%,12.1%,2.4%
NNC(=O)c1cc2cc3ccccc3nc2s1,1.3%,8.0%,-0.8%,26.3%,22.9%,21.3µM*
CCc1cc2c(=O)n(CC(=O)NCCc3ccc(OC)c(OC)c3)cnc2s1,15.7%,-1.0%,-1.8%,-4.2%,-3.5%,-2.3%
Cc1ccccc1C(=O)Nc1ccc(O)cc1C(=O)O,4.1%,0.5%,-0.6%,-2.1%,-10.1%,?
COc1ccc(OC)c(C(=O)N(C[C@H]2CC[C@@H]([C@@H]3CC[C@H](CO)O3)O2)C(C(=O)NC(C)(C)C)c2ccc(-c3ccccc3)cc2)c1 (some centres not stated),·,·,-3.1%,·,?,·
Cc1ccsc1/C=N/n1cnc2sc(C)c(C)c2c1=O,21.0%,?,6.0%,?,?,10.7µM*
CCCCNc1c(-c2ccc(-c3cccc(Cl)c3)cc2)nc2ccccn12,·,?,-0.5%,3.98µM*,?,10.7µM*
S=c1[nH]nc(-c2ccncc2)n1/N=C/C(Cl)=C\c1ccccc1,11.2µM*,3.55µM*,-5.3%,3.16µM*,?,-7.9%
COc1cccc(OC)c1C(=O)Nc1nc(COc2ccccc2)cs1,-18.0%,3.0%,-8.3%,-1.4%,?,?
O=C(CCNC(=O)c1ccccc1Cl)Nc1ccc2c(c1)OCO2,0.5%,2.5%,0.3%,-3.1%,14.9%,-9.3%
CCOC(=O)CN/C=C(\C#N)c1ccccc1,-8.2%,-0.3%,2.4%,-0.7%,9.2%,?
O=c1oc(-c2ccc([N+](=O)[O-])cc2)nc2ccc(O)cc12,-7.2%,-3.7%,-3.7%,?,4.9%,15.1µM*
COC(=O)/C(=C/c1c[nH]c2ccccc12)[N+](=O)[O-],·,5.0%,-2.2%,12.1%,?,19µM*
SMILES,SMN2 splice up,NPC1 promoter act,ELG1 genotox,Rab9 promoter act,ELG1 DNA repair,FLuc counter
O=C(CSc1nnc(NC(=O)c2cccc(F)c2)s1)NC1CC1,·,19.7%,20.7%,4.7%,0.0%,15.1µM*
Fc1ccc(C(CCCn2nnc(-c3cccnc3)n2)c2ccc(F)cc2)cc1,·,-0.3%,-10.3%,4.7%,-21.4%,-0.8%
COc1ccccc1-c1c(C)nn2c(N3CCOCC3)cc(C)nc12,·,6.3%,-4.8%,0.5%,0.0%,0.5%
COc1ccc(/C=C/C(=O)Nc2cc(-c3nc4ccccc4o3)ccc2OC)cc1,-8.3%,·,·,·,·,?
Cc1ccc(/C=c2/sc3nnc(-c4ccccc4Cl)n3c2=O)o1,12.8%,1.0%,-2.6%,0.2%,3.0%,15.1µM*
CCOc1ccc(S(=O)(=O)N(C)c2ccc(OCC(=O)Nc3nccs3)cc2)cc1,-15.1%,-2.0%,-12.6%,-1.3%,?,3.9%
N#Cc1c(NC(=O)c2ccccc2Cl)n(Cc2ccccc2)c2nc3ccccc3nc12,-32.7%,-1.5%,-12.9%,0.6%,20.6µM*,0.1%
Cc1ccc(-c2nc(-c3cccnc3)sc2CC(=O)Nc2ccc3nc(C)sc3c2)cc1,-4.7%,-0.8%,-1.3%,3.5%,18.4µM*,-7.7%
C#CCSc1nnc(-c2ccc(OC)cc2)o1,?,2.82µM*,10.3µM*,2.82µM*,?,7.57µM*
COc1ccc(/C=N/N(c2ccccc2)c2ccccc2)cc1O,·,-3.0%,4.3%,-3.9%,19.3%,?
CC1=NN(c2ccc(C(=O)OC(C)C)cc2)C(=O)/C1=C\C=C\c1ccco1,-34.2%,-0.4%,-6.2%,10.6%,0.4%,?
CCc1ccc2oc(-c3ccc(OC)cc3)cc(=Nc3c(C)n(C)n(-c4ccccc4)c3=O)c2c1,-103.8%,?,-14.4%,?,?,8.49µM*
Cc1sc(N)nc1-c1ccc2c(c1)OCCO2,·,23.4%,2.0%,8.1%,18.8%,?
CC(C)Nc1ncnc2c1cnn2-c1ccccc1,0.631µM*,1.41µM*,?,0.355µM*,?,2.39µM*
COc1cc2ccccc2cc1C(=O)NC1CCCCC1,·,27.4%,12.9%,?,?,12µM*
Cc1nc(NC(=O)CSc2nnc3ccccn23)c(Cl)cc1Cl,3.6%,-5.5%,1.7%,-8.1%,0.7%,0.5%
O=C(Nc1cccc(C(=O)Nc2ccc(F)cc2F)c1)c1ccccc1,·,7.9%,0.5%,10.5%,?,-13.1%
CCc1cc2c(SCC(=O)O)ncnc2s1,25.6%,-3.5%,-27.1%,0.3%,-26.1%,1.2%
CSc1ccc(CN2C(=O)NC3(CCCCCCC3)C2=O)cc1,-40.6%,-6.4%,-11.0%,-2.2%,?,2.2%
O=C(NC(=O)c1ccccc1)Nc1ccccn1,·,-22.6%,?,1.26µM*,?,0.269µM*

# Assay outcomes (PubChem BioAssay)
